Experimental data taken from PubChem BioAssay AID1159580 (chemical genetic matrix, 2015).
The campaign covered roughly 5,500 compounds. About 2,000 (36%) were called active. About 18% were inconclusive and are not listed. No stated cut-off is given here; in the data, active means normalized growth mostly below about 0.91 (no sharp cut-off); inconclusive means no clear call, values can overlap the other calls; inactive means mostly above about 0.92. Some of the results follow.

Assay: chemical genetic growth profiling, strain panel (AID 1159580);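 further: tested at 20 µM; growth read once vehicle control cultures reached saturation at 30 °C; 1 = growth at the plate median or of vehicle wells; lower values mean less growth of the strain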
Conditions: growth OD

Measured: normalized growth

CC1=C(C(C)O)C2=NC1C=c1[nH]c(c(C)c1C(C)O)=Cc1[nH]c(c(CCC(=O)O)c1C)C=c1[nH]c(c(C)c1CCC(=O)O)=C2 (stereo not drawn)
inactive: S. cerevisiae deletion strains, locus YJL187C, strain SWE1, hits give low values 0.995 | S. cerevisiae deletion strains, locus YJR043C, strain POL32, hits give low values 0.93 | S. cerevisiae deletion strains, locus YJR066W, strain TOR1, hits give low values 1.02 | S. cerevisiae deletion strains, locus YKL009W, strain mrt4, hits give low values 1.04 | S. cerevisiae deletion strains, locus YKL068W, hits give low values 1.01 | S. cerevisiae deletion strains, locus YKL085W, strain MDH1 (second series), hits give low values 1.02 | S. cerevisiae deletion strains, locus YKL085W, strain MDH1, hits give low values 1.02 | S. cerevisiae deletion strains, locus YKL160W, strain elf1, hits give low values 0.99 | S. cerevisiae deletion strains, locus YKL190W, strain CNB1, hits give low values 1 | S. cerevisiae deletion strains, locus YKR001C, strain vps1, hits give low values 1 | S. cerevisiae deletion strains, locus YKR026C, strain gcn3, hits give low values 0.989 | S. cerevisiae deletion strains, locus YKR091W, strain srl3, hits give low values 1 | S. cerevisiae deletion strains, locus YLL001W, strain dnm1, hits give low values 0.988 | S. cerevisiae deletion strains, locus YLL026W, hits give low values 0.992 | S. cerevisiae deletion strains, locus YLL041C, strain sdh2, hits give low values 0.995 | S. cerevisiae deletion strains, locus YLR027C, strain aat2, hits give low values 0.982 | S. cerevisiae deletion strains, locus YLR039C, strain RIC1, hits give low values 1.04 | S. cerevisiae deletion strains, locus YLR058C, strain SHM2, hits give low values 1 | S. cerevisiae deletion strains, locus YLR102C, strain apc9, hits give low values 1.02 | S. cerevisiae deletion strains, locus YLR221C, strain rsa3, hits give low values 0.967 | S. cerevisiae deletion strains, locus YLR258W, strain gsy2, hits give low values 0.996 | S. cerevisiae deletion strains, locus YLR262C, strain YPT6 (second series), hits give low values 1.06 | S. cerevisiae deletion strains, locus YLR262C, strain YPT6, hits give low values 1.01 | S. cerevisiae deletion strains, locus YLR268W, strain sec22, hits give low values 1.01 | S. cerevisiae deletion strains, locus YLR320W, strain mms22, hits give low values 0.938 | S. cerevisiae deletion strains, locus YLR330W, strain CHS5, hits give low values 1.01 | S. cerevisiae deletion strains, locus YLR342W, strain FKS1 (second series), hits give low values 0.995 | S. cerevisiae deletion strains, locus YLR342W, strain FKS1, hits give low values 0.987 | S. cerevisiae deletion strains, locus YLR357W, strain rsc2, hits give low values 0.923 | S. cerevisiae deletion strains, locus YLR370C, strain arc18, hits give low values 0.988 | S. cerevisiae deletion strains, locus YLR371W, strain rom2, hits give low values 1.02 | S. cerevisiae deletion strains, locus YLR384C, strain iki3, hits give low values 0.99 | S. cerevisiae deletion strains, locus YLR418C, strain cdc73, hits give low values 0.937 | S. cerevisiae deletion strains, locus YML016C, strain PPZ1, hits give low values 1.01 | S. cerevisiae deletion strains, locus YML032C, strain rad52, hits give low values 1 | S. cerevisiae deletion strains, locus YML120C, strain ndi1, hits give low values 1 | S. cerevisiae deletion strains, locus YML124C, strain tub3, hits give low values 1.02 | S. cerevisiae deletion strains, locus YMR058W, strain fet3, hits give low values 0.943 | S. cerevisiae deletion strains, locus YMR078C, strain ctf18, hits give low values 1.03 | S. cerevisiae deletion strains, locus YMR125W, strain sto1, hits give low values 1 | S. cerevisiae deletion strains, locus YMR129W, hits give low values 0.986 | S. cerevisiae deletion strains, locus YMR205C, strain PFK2, hits give low values 0.943 | S. cerevisiae deletion strains, locus YMR223W, strain ubp8, hits give low values 0.976 | S. cerevisiae deletion strains, locus YMR231W, strain pep5, hits give low values 0.98 | S. cerevisiae deletion strains, locus YMR307W, strain GAS1, hits give low values 0.82 | S. cerevisiae deletion strains, locus YNL067W, strain RPL9B, hits give low values 0.996 | S. cerevisiae deletion strains, locus YNL071W, strain lat1, hits give low values 0.963 | S. cerevisiae deletion strains, locus YNL183C, strain NPR1, hits give low values 1.02 | S. cerevisiae deletion strains, locus YNL209W, strain ssb2, hits give low values 0.999 | S. cerevisiae deletion strains, locus YNL233W, strain BNI4, hits give low values 0.994 | S. cerevisiae deletion strains, locus YNL248C, strain rpa49, hits give low values 0.971 | S. cerevisiae deletion strains, locus YNL250W, strain rad50, hits give low values 1.03 | S. cerevisiae deletion strains, locus YNL271C, strain bni1, hits give low values 1.01 | S. cerevisiae deletion strains, locus YNL298W, strain CLA4, hits give low values 1.02 | S. cerevisiae deletion strains, locus YNL307C, strain MCK1, hits give low values 1.02 | S. cerevisiae deletion strains, locus YNL322C, strain KRE1 (second series), hits give low values 0.99 | S. cerevisiae deletion strains, locus YNR049C, strain mso1, hits give low values 0.998 | S. cerevisiae deletion strains, locus YNR052C, strain pop2, hits give low values 1.02 | S. cerevisiae deletion strains, locus YOL012C, strain htz1 0.754 | S. cerevisiae deletion strains, locus YOL147C, strain pex11, hits give low values 1.01 | S. cerevisiae deletion strains, locus YOR001W, strain rrp6, hits give low values 1 | S. cerevisiae deletion strains, locus YOR061W, strain CKA2, hits give low values 1.01 | S. cerevisiae deletion strains, locus YOR069W, strain VPS5, hits give low values 1.01 | S. cerevisiae deletion strains, locus YOR070C, strain gyp1, hits give low values 0.989 | S. cerevisiae deletion strains, locus YOR080W, strain dia2, hits give low values 0.987 | S. cerevisiae deletion strains, locus YOR083W, strain WHI5, hits give low values 0.986 | S. cerevisiae deletion strains, locus YOR106W, strain vam3, hits give low values 0.94 | S. cerevisiae deletion strains, locus YOR136W, strain idh2, hits give low values 1.01 | S. cerevisiae deletion strains, locus YOR144C, strain elg1, hits give low values 1.02 | S. cerevisiae deletion strains, locus YOR184W, strain ser1, hits give low values 0.972 | S. cerevisiae deletion strains, locus YOR231W, strain MKK1, hits give low values 1.13 | S. cerevisiae deletion strains, locus YOR265W, strain rbl2, hits give low values 0.995 | S. cerevisiae deletion strains, locus YOR270C, strain vph1, hits give low values 0.915 | S. cerevisiae deletion strains, locus YOR290C, strain snf2, hits give low values 0.984 | S. cerevisiae deletion strains, locus YOR316C, strain cot1, hits give low values 1.02 | S. cerevisiae deletion strains, locus YPL051W, strain arl3, hits give low values 0.984 | S. cerevisiae deletion strains, locus YPL055C, strain LGE1, hits give low values 0.973 | S. cerevisiae deletion strains, locus YPL078C, strain atp4, hits give low values 0.996 | S. cerevisiae deletion strains, locus YPL106C, strain sse1, hits give low values 0.93 | S. cerevisiae deletion strains, locus YPL240C, strain hsp82, hits give low values 0.996 | S. cerevisiae deletion strains, locus YPL256C, strain CLN2, hits give low values 1.07 | S. cerevisiae deletion strains, locus YPR119W, strain clb2, hits give low values 1.02 | S. cerevisiae deletion strains, locus YPR141C, strain kar3, hits give low values 1.05 | S. cerevisiae deletion strains, locus YPR163C, strain tif3, hits give low values 1.01 | S. cerevisiae deletion strains, locus YPR167C, strain met16, hits give low values 1 | S. cerevisiae deletion strains, strain wtn01, hits give low values 0.981 | S. cerevisiae strains, strain wild type, hits give low values 0.968
active: S. cerevisiae deletion strains, locus YLR113W, strain HOG1, hits give low values 1.19 [resistant]
